Pf growth 96h = P. falciparum growth inhibition at 96 hours. P. falciparum luciferase reporter growth, 96 h. Potency, µM (top dose mostly 28.7 µM), inactives show at the highest dose activity change, negative = inhibition, most hits filed as inhibitors. 320,000 compounds, 6.9% hits. AID 504834; further: potency means the concentration at half of the fitted maximal effect; on the % scale 0 is the no-effect control and ±100 the full control effect
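Two parasite generations (96 h, 37 C, 5% CO2) of compound exposure in infected erythrocytes (0.05% parasitemia, 2% hematocrit). Luciferase-reporter P. falciparum; decreased luminescence indicates inhibited growth, aimed at apicoplast-acting delayed death.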
Giardia FBPA inh = blocks Giardia fructose-bisphosphate aldolase activity; purified Giardia FBPA; Potency, µM (top dose mostly 59.6 µM), for inactives: at the top dose activity, negative = inhibition, usual class: inhibitors; 290,000 compounds, 0.71% hits; A8B2U2; further: potency means the concentration at half of the fitted maximal effect; on the % scale 0 is the no-effect control and ±100 the full control effect; nearly all actives have a fitted effect of over 55% in size
Target sequence (A8B2U2 whole entry, looked up): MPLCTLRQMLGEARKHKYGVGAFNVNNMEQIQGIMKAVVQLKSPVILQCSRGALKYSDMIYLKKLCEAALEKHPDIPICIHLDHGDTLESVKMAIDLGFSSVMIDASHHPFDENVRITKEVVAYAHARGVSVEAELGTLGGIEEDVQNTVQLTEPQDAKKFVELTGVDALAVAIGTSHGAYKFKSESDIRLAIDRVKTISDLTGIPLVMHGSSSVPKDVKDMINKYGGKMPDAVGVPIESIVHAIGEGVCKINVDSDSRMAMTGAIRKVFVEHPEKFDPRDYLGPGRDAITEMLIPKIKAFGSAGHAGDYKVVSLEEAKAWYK
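40 nM FBPA preincubated 10 min at RT with compound (up to 57.5 uM final), then substrate plus GAPDH/TPI/NAD/arsenate coupling and diaphorase/resazurin added. Fluorescence read after 20 min at RT, 525/598 nm.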
CHX counter = counter-screen hit for Shiga toxin inhibitors, cycloheximide | cell reporter, cycloheximide protein synthesis inhibition counterscreen | max response, % | 300,000 compounds, 12% hits; in the data active means max response mostly above about 13%, no sharp cut-off; inactive means mostly below about 14%; further: read at 38.3 µM for the half of the compounds with a filed dose; 0% is about no effect
Pf growth 48h = P. falciparum growth inhibition at 48 hours (one generation). Potency, µM (doses to about 28.7 µM), for inactives: at the highest dose activity change, negative = inhibition, usual class: inhibitors. 310,000 compounds, 5.9% hits. P. falciparum luciferase growth in erythrocytes, 48 h; further: potency means the concentration at half of the fitted maximal effect; on the % scale 0 is the no-effect control and ±100 the full control effect
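Luminescence readout; reporter = integrated firefly luciferase in P. falciparum. RBC culture at 2% hematocrit, 0.1% parasitemia final, 37 C/5% CO2; decreased signal taken as growth inhibition.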
Shiga inhibitor = Shiga toxin inhibition; 290,000 compounds, 9.2% hits; inhibition, % at 38.7 µM; AID 2315; Vero cells, Shiga toxin protein synthesis inhibition reporter; in the data active means inhibition mostly above about 28%, no sharp cut-off; inactive means mostly below about 43%; further: 0% is about no effect
NS1 inh = influenza NS1 inhibition | Potency, µM (doses to about 46.1 µM), inactives show at the highest dose activity, positive = more growth | 270,000 compounds, 0.4% hits | AID 2326; calls by dose curve; further: potency means the concentration at half of the fitted maximal effect; actives are rising curves; nearly all actives have a fitted effect of over 50% in size
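S. cerevisiae expressing influenza A NS1, grown in glucose, washed, then diluted 1:100 into pH 6.0 -URA galactose medium with 23 nl compound. Growth recovery read as OD600; NS1-free strain serves as control.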
Active calls of the source: *; u = inconclusive; x = no result shown; + = active, no number; [ ] = another dose, or the depositor's remark. Shown are actives, neighbours in structure and some others; about 21% of the full set was active somewhere. Unless noted, the call rests on the fitted dose curve; in most records, active means well fitted curve in the direction sought with a large enough effect; inconclusive means small, poorly fitted or top-dose-only effect, or another doubt; inactive means no such curve, though single readings can be large; an effect the other way counts as inactive or inconclusive.

SMILES | Pf growth 96h | Giardia FBPA inh | CHX counter | Pf growth 48h | Shiga inhibitor | NS1 inh
Cc1nc2cnc(N3CCNCC3)nc2n(CCC#N)c1=O | x | 0.0% | x | x | x | x
CCOC(=O)CCCn1ccc2cc(S(=O)(=O)N3CCCC3)ccc21 | u | x | -1.7 | -6.5% | -4.0 | -4.6%
CCCCCCCNC(=O)CN1N=C(c2ccc(C)cc2)CCC1=O | 3.4% | 3.0% | -3.8 | x | -4.4 | -40.0%
Cc1cc(NC(=O)Cc2ccccc2C)no1 | 81.2% | 7.6% | -2.9 | 25.1% | -1.0 | -6.5%
Cc1nc(Nc2ccc3c(c2)OCCO3)c2oc3ccccc3c2n1 | 15.7% | -10.6% | 25.7* | 12.4% | 83.4* | -128.8%
O=C(Cn1c2[n+](c3ccc(C(F)(F)F)cc31)CCCCC2)Nc1ccccc1 | u | -11.5% | -3.1 | u | 8.9 | 19.6%
O=C(Nc1ccccn1)c1nc(-c2ccccc2)n(-c2ccccc2)n1 | u | -3.2% | 11.9 | 1.0% | 12.8 | 6.2%
CCCc1cc(C(=O)NCc2cccs2)no1 | u | -0.1% | 35.5* | x | 60.7 | -89.9%
O=C(c1ccco1)N(CCO)Cc1cc2cc3c(cc2[nH]c1=O)OCO3 | -1.1% | -3.3% | 2.6 | 34.2% | 5.3 | x
N#Cc1nc(-c2ccccc2)oc1NCCCn1ccnc1 | u | 10.5% | 16.4* | u | 70.2 | -1.8%
Nn1nnc2ccccc21 | 52.4% | -3.6% | 13.9* | 39.6% | 23.7 | -3.1%
O=C(CCC1CCCC1)NCc1cccs1 | 100.6% | -0.9% | 25.8* | 44.3% | 99.5 | -0.8%
Cc1ccnc(NC(=O)Cn2c(=O)oc3cc(S(=O)(=O)N4CCCC4)ccc32)c1 | 63.8% | 8.6% | -1.1 | 9.4% | -5.4 | 8.6%
COCCNC(=O)CSc1nc2ccc(N3CCOCC3)cc2c(=O)n1CCc1ccccc1 | -24.9% | u | 14.4* | 0.0% | + | -40.4%
O=C(NC(=S)Nc1ccc(F)c(Cl)c1)C1CC1 | -6.5% | x | 27.7* | -37.2% | 16.8 | -18.3%
CCCCN(CC)c1nc(N)c2c(N)nc(OCC)cc2c1C#N | 13.1µM* | u | -2.6 | x | -10.1 | -0.4%
CCCc1ccc(/C=C2\C(=O)c3ccccc3C(O)=C2C(=O)OCC)cc1 | u | u | 19.9* | 4.65µM* | -3.4 | 0.8%
CCCCC(CC)CNC(=O)CN(C)S(=O)(=O)c1cccc2nsnc12 (stereo not given) | 0.6% | 0.8% | 10.4 | u | 52.6* | -36.9%
O=[N+]([O-])c1ccc(O)c2ncccc12 | 9.53µM* | 19.9µM* | -2.3 | 13.5µM* | -3.8 | -38.9%
C#C[C@@]1(O)CC[C@@H]2[C@H]3CCC4=C/C(=N\O)CC[C@H]4[C@@H]3CC[C@]21CC | u | x | x | -27.0% | x | x
COc1ccc(C)cc1NC(=S)NC(C)c1ccc(OC)c(OC)c1 (stereo not given) | -1.3% | -0.6% | -1.0 | u | -7.3 | -3.7%
FC(F)(F)c1ccc2c(c1)n(Cc1ccccc1)c1[n+]2CCCCC1 | u | -28.5% | 4.2 | 6.57µM* | 3.7 | x
COc1cccc(OC)c1C(=O)NNC(=O)c1cccnc1 | 29.5% | 4.2% | 18.2* | 39.3% | -15.3 | 0.2%
Cc1ccc(S(=O)(=O)Nc2cccc(CP(=O)(c3ccccc3)c3ccccc3)c2)cc1 | 9.28µM* | 5.1% | -3.4 | 3.29µM* | -8.2 | -6.7%
OCc1cn(Cc2ccc(O)c3ncccc23)cn1 | 6.57µM* | x | x | 5.22µM* | x | x
SMILES | Pf growth 96h | Giardia FBPA inh | CHX counter | Pf growth 48h | Shiga inhibitor | NS1 inh
C[C@H](N)C(=O)NCC(=O)N[C@H]1CSSC[C@@H](C(=O)O)NC(=O)[C@H](CO)NC(=O)[C@H]([C@@H](C)O)NC(=O)[C@H](Cc2ccccc2)NC(=O)[C@H]([C@@H](C)O)NC(=O)[C@H](CCCCN)NC(=O)[C@@H](Cc2c[nH]c3ccccc23)NC(=O)[C@H](Cc2ccccc2)NC(=O)[C@H](Cc2ccccc2)NC(=O)[C@H](CC(N)=O)NC(=O)[C@H](CCCCN)NC1=O | x | 0.6% | 0.4 | x | -11.6 | x
CN(C)c1ccc(/C=N/NC(=O)c2nonc2N)cc1[N+](=O)[O-] | 12.5% | -4.7% | 40.5* | 1.5% | 133.1* | -3.5%
O=[N+]([O-])c1cccc(-c2cn3nc(-c4ccccc4)c(-c4ccccc4)nc3n2)c1 | u | 1.2% | -1.1 | 9.28µM* | -3.5 | 5.5%
CC(C)(C)C(O)C(Cc1ccc(Cl)cc1Cl)n1cncn1 (stereo not given) | x | 7.1% | 8.1 | x | -12.6 | x
COc1ccc(NC(=O)C2CCCN2c2nn3c(=O)cc(C)nc3s2)cc1 (stereo not given) | u | -23.5% | 1.6 | 25.0% | -8.8 | 4.4%
COc1ccc([N+](=O)[O-])cc1/C=N/NC(=O)c1nonc1N | 22.8% | 0.3% | 3.0 | 1.6% | -15.9 | 5.6%
O=C1COc2ccc(C(=O)COc3ccc(Cl)cc3Br)cc2N1 | u | x | x | -24.7% | x | x
CC(C)C1=CC(=Nc2ccc(S(N)(=O)=O)cc2)C=C(C(C)C)C1=O | u | u | -3.8 | 31.7% | -7.5 | -103.8%
c1ccc(-c2ccc(-c3n(-c4ccccn4)c4ccccc4[n+]3-c3ccccn3)cc2)cc1 | 14.7µM* | -29.3% | 12.8 | u | -2.5 | x
COc1cc(C=O)ccc1OCc1ccncc1 | u | -4.1% | -1.5 | -7.1% | -4.3 | 1.8%
Clc1ccc(-c2nnc(CNC3CC3)o2)cc1 | 32.1% | 10.9% | 21.5* | 28.7% | 23.3 | -8.6%
Cc1ccnc(NS(=O)(=O)c2ccc(NC(=O)C3CC=CCC3C(=O)O)cc2)n1 (stereo not given) | u | 2.9% | -4.3 | -1.7% | 1.0 | 2.2%
CC(C)C(=O)Nc1cc(C(F)(F)F)ccc1N1CCOCC1 | 80.1% | -0.8% | -2.1 | u | -7.3 | -6.3%
Cc1cc(C)c(COCc2cc(/C=N/O)c(C)cc2C)cc1/C=N/O | 10.4µM* | -2.8% | -1.3 | x | -4.5 | -1.9%
NC(=O)c1ccsc1NC(=O)CSc1ccccc1F | 9.28µM* | -3.8% | 36.1* | 98.2% | 175.1 | -60.1%
O=C(NNS(=O)(=O)c1ccccc1)c1cccc([N+](=O)[O-])c1 | -30.3% | -15.5% | -2.6 | u | x | 20.1%
COc1cccc(N2CCN(C3C4CC5CC(C4)CC3C5)CC2)c1 (stereo not given) | x | -7.8% | 22.0* | x | 51.9 | 0.6%
CC1=CC(=C(C#N)C#N)C=C(C)N1Cc1ccccc1 | 4.65µM* | 2.8% | 7.5 | u | 18.4 | x
N#C/C(=C\c1c(N(Cc2ccccc2)Cc2ccccc2)nc2ccccn2c1=O)C(N)=O | u | 4.8% | -2.7 | 4.65µM* | -5.9 | 1.9%
CC(C)CC(=O)Nc1ccc(C(=O)COC(=O)Cc2n[nH]c(=O)c3ccccc23)cc1 | -3.4% | x | x | u | x | x
Nc1nonc1C(=O)N/N=C/c1cc2c(cc1[N+](=O)[O-])OCO2 | -0.6% | x | 7.9 | 13.7% | 32.6 | 3.0%
COC(=O)C(O)C1C(C)(C)C(OC(C)=O)C2CC3=C4CC(=O)OC(c5ccoc5)[C@]4(C)CCC3[C@@]1(C)C2=O (stereo not given in full) | x | 2.7% | x | x | x | x
O=C(Nc1ccc(F)cc1)c1cccnc1 | 124.5% | 1.1% | -3.6 | 31.8% | -7.7 | -7.6%
N#C/C(=C\c1cccc(O)c1)C(=O)N1CCCCC1 | u | 1.9% | 11.9 | u | x | -8.2%
O=C(c1ccc2oc(CCc3ccccc3)nc2c1)N1CCC(O)CC1 | 3.7% | -0.4% | 51.6* | 153.4% | 74.6* | -6.5%
Clc1cccc(CSc2nnc(-c3ccccn3)n2Cc2ccco2)c1 | u | 5.4% | -3.1 | u | -2.9 | -95.2%
Brc1ccc(-c2ccccc2)cc1 | u | x | x | 39.5% | x | x
CCc1ccc(-c2nc(SCC(=O)N(C)C3CCS(=O)(=O)C3)n[nH]2)cc1 (stereo not given) | 12.1% | x | x | 28.6% | x | x
